Most compounds without a hit are left out; they make up all but 4% or so of the library.
MazF activator: MazEF (E. coli) toxin RNase activation. activation, % at 20 µM. FAM/BHQ RNA-DNA oligo cleavage fluorescence, 5 h. hit rate 0.32% among 350,000; in the data active = activation above about 50%
Target sequence (P0AE70 whole entry, looked up): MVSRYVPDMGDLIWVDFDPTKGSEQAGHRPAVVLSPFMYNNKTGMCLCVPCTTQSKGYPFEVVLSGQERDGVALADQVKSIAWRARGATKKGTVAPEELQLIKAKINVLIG
GDH-TPI counter: inhibits GDH-TPI coupling enzymes, artifact for Mtb FBA screen | GDH-TPI coupled enzyme counterscreen, NADH absorbance | inhibition, % at 4.8 µM | hit rate 1.2% among 360,000;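 note: 0% = DMSO wells and 100% = wells lacking the enzyme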
Mtb FBA inh: inhibits M. tuberculosis FBA enzyme | P9WQA3 | purified M. tuberculosis FBA, fluorescence read-out | inhibition, % at 1 µM | hit rate 2.3% among 360,000; in the data active = inhibition above about 27%;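 note: 0% = vehicle and 100% = reference inhibitor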
Target sequence (P9WQA3 whole entry, looked up): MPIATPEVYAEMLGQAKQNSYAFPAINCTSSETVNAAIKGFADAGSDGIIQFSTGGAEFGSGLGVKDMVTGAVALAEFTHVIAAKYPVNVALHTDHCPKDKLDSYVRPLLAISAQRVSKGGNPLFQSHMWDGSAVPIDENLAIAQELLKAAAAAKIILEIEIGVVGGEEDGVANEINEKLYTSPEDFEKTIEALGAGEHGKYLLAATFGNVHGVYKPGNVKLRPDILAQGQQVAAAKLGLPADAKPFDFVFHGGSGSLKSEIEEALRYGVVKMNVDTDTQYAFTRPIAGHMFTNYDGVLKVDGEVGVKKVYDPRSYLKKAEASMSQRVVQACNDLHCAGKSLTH
CCHF vOTU inh: blocks the CCHF virus ovarian tumor domain protease; inhibition, % at 11.5 µM; CCHFV vOTU protease, Pep-AMC fluorescence; hit rate 0.55% among 370,000; note: 0% = vehicle wells with enzyme and 100% = no enzyme wells
Mtb betalactam: beta-lactam sensitization of Mtb H37Rv. M. tuberculosis H37Rv growth with meropenem, percent inhibition. inhibition, % at 25 µM. hit rate 0.27% among 330,000; call rule not given here;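 note: growth measured after seven days incubation then overnight dye step; 0% = bacteria only wells and 100% = bacteria with antibiotic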
* marks the source's active call; other numbers are inactive results; ? = inconclusive; · = no result shown; + = active, no number. Cut-off read from the data, not from the text of the source, unless noted: active = inhibition above about 30%; inactive = the rest.

SMILES	MazF activator	GDH-TPI counter	Mtb FBA inh	CCHF vOTU inh	Mtb betalactam
N=c1c(S(=O)(=O)c2ccc(Br)cc2)cc2c(=O)n3ccccc3nc2n1Cc1ccco1	-4	15	131*	-51	3
O=C(CCN1C(=O)/C(=C\c2ccccc2)SC1=S)Nc1ccc(C(=O)O)cc1	-2	5	-1	-5	-3
N#C/C(=C\c1ccc(O)c(Br)c1)C(=O)NCc1ccccc1	4	8	-1	-5	1
COc1ccc(C(=O)NNC(=S)NC(=O)c2cccc([N+](=O)[O-])c2)cc1	5	35*	0	1	91
COc1ccc(C(=O)N(CN2CCCC2=O)c2nccs2)cc1OC	4	46*	-3	15	?
O=S(=O)(Nc1ccc(-c2nc3cccnc3s2)cc1)c1cccs1	-1	15	+	-250	3
CCCn1c(C)nc2c(c1=O)c1nc3ccccc3nc1n2CCC1=CCCCC1	5	17	91*	-19	-2
C=CCN1[C@H](C)COc2cccc(N3CCCC3)c2S1(=O)=O	·	·	·	0	·
CCCCNC(=O)NCCCN1CCN(c2ccc(F)cc2)CC1	·	·	·	-1	·
O=C(Nc1ccc2ccccc2c1)NC1CCCCN(Cc2cccc(Cl)c2)C1=O (centres undefined)	·	·	·	-9	·
O=C(N/N=C/c1ccc(-c2cccc(C(F)(F)F)c2)o1)c1cccc(F)c1	6	44*	3	-5	92
COc1cc(NC(=O)c2ccccc2)c(C)cc1NC(=O)CSc1nnc(-c2cnccn2)n1-c1ccc(C)cc1	·	·	·	8	·
O=C(c1ccncc1)c1ccc(NS(=O)(=O)c2ccc(Br)s2)cc1	3	39*	-2	1	-6
COc1ccc(NC(=O)/C(=C\c2ccc(OC)c(OC)c2)NC(=O)c2ccco2)cc1	-3	37*	0	14	-2
COc1ccc(NC(=O)C2CCCO2)cc1 (centres undefined)	0	-5	-2	-8	-5
O=C(N/N=C/c1ccc([N+](=O)[O-])o1)c1ccc(NS(=O)(=O)c2cccs2)cc1	3	17	8	19	100
COCCCNC(=O)c1c(N)n(-c2ccc(S(N)(=O)=O)cc2)c2nc3ccccc3nc12	17	25	+	-154	-3
CCCCc1cc(=O)oc2cc(OCC(=O)NCc3ccccn3)ccc12	30	6	14	6	5
Cc1cc(/C=N/n2cnnc2)c(C)n1-c1ccccc1	3	7	11	9	43
NS(=O)(=O)c1ccc(NC(=O)/C=C/c2cccs2)cc1	5	72*	0	13	-4
CCOC(=O)/C(=C/c1c(C)n(C)c2ccc([N+](=O)[O-])cc12)C(C)=O	26	31*	-8	5	-3
CCOc1ccc(Oc2c(Cl)cnn(Cc3cccc4ccccc34)c2=O)cc1	·	·	·	2	·
CCN(CC)c1ccc(-c2nnc(SCC(=O)N(CCOC)c3c(N)n(CC(C)C)c(=O)[nH]c3=O)o2)cc1	-8	47*	-2	14	-5
Cc1cccc(-c2ncc(CN3CCCC(CO)(Cc4ccccc4C)C3)cn2)c1 (centres undefined)	-9	5	-1	7	21
NC1CCN(c2c(F)cc3c(=O)c(C(=O)O)cn(C4CC4)c3c2Cl)C1 (centres undefined)	6	34*	3	7	100
SMILES	MazF activator	GDH-TPI counter	Mtb FBA inh	CCHF vOTU inh	Mtb betalactam
Cc1ccc(/C=C2\SC(=S)N(CCC(=O)Nc3cccnc3)C2=O)cc1	82*	-6	-2	8	?
COc1cccc(-c2ccc3c(c2)[C@@H]2C[C@H]4[C@@H](CN2CC3)[C@H](C)ON4C)c1	·	·	·	11	·
CCOC(=O)Nc1nc(-c2ccccc2)c(C(=O)c2ccccc2)s1	1	5	0	-8	68
CCCCSCc1nc2nc(Cl)c(Cl)nc2[nH]1	6	35*	-3	10	·
CCOC(=O)N1CCC(NC(=O)c2cc(-c3ccc(OC)cc3)nc3ccccc23)CC1	5	19	12	0	98
CN(C)c1ccc(/C=[N+](\[O-])C2N(c3ccccc3)C(=S)SC2(C)C)cc1 (centres undefined)	-7	33*	-3	3	1
N=c1c(C(=O)NCC2CCCO2)cc2c(=O)n3ccccc3nc2n1C1CCCC1 (centres undefined)	13	-1	+	-234	0
Cc1cc(N(CCCl)CCCl)ccc1/C=N/NC(=O)c1ccco1	2	49*	0	16	11
COCCOC(=O)c1cc(C(=O)c2cc(F)ccc2O)coc1=N	13	37*	17	-8	-10
O=C(/C=C/c1cccs1)Nc1ccc(S(=O)(=O)Nc2ncccn2)cc1	2	45*	2	19	3
CCN1CCc2nc(NC(=O)c3ccccc3)sc2C1	-58	33*	-1	4	4
CCn1cc(/C=C(\NC(=O)c2ccc(C)cc2)C(=O)NCCCN2CCOCC2)c2ccccc21	-7	41*	1	0	·
CCOC(=O)Cc1csc(-n2sc3ccccc3c2=O)n1	-20	4	-1	4	6
CCN(CC)C(=O)CC[C@@H]1CC[C@]2(CCCN(Cc3cccc4ccccc34)C2)O1	·	·	·	1	·
Cc1cccc(OCC(=O)Nc2cc(Cl)ccc2-n2cncn2)c1C	-3	2	-2	11	2
Cc1ncc(CO)c(CNc2ccc(-c3nc4ccccc4[nH]3)cc2)c1O	5	42*	14	-8	-5
CCCCCn1nnnc1C1(C)Cn2nccc2C(=O)N1Cc1ccco1 (centres undefined)	·	·	·	-7	·
COc1ccc(NC(=O)CN(C)C(=O)CNC(=O)c2sc3ccccc3c2Cl)cc1	-1	-1	-4	5	62
COc1cc(/C=C(\C#N)C(=O)NCc2ccccc2)ccc1OCc1ccc(C(=O)O)cc1	2	59*	-5	-3	40
CCN(CC)CCNC1=NCCn2c1cc1cc(OC)ccc12	8	8	5	-8	2
CN(C)c1ccc(C=NCC2(O)CCOC(C)(C)C2)cc1 (centres undefined)	9	48*	2	14	-5
COc1ccccc1C(=O)N/C(=C\c1cn(C)c2ccccc12)C(=O)NCCCN1CCOCC1	3	36*	-2	11	3
N/C(=N\N=C\c1ccc(O)c(O)c1)c1nonc1N	6	41*	-2	-7	2
COc1ccc(NC(=O)Nc2cc(C)nn2-c2ccccc2)cc1	·	·	·	-5	·
O=C(CCN1C(=O)S/C(=C/c2ccccc2)C1=O)Nc1ccc(O)c(C(=O)O)c1	2	42*	-2	14	1
SMILES	MazF activator	GDH-TPI counter	Mtb FBA inh	CCHF vOTU inh	Mtb betalactam
CC(=O)/C(N=Nc1ccc(C(=O)O)cc1[N+](=O)[O-])=C(\C)O	9	69*	-2	12	0
Cc1cc(=O)oc2cc(NC(=O)c3cccc(S(=O)(=O)N(C)C)c3)ccc12	4	-7	4	-7	3
CCn1cc(/C=C(\NC(=O)c2ccc(OC)c(OC)c2)C(=O)NCCCN2CCOCC2)c2ccccc21	2	41*	3	11	·
Cc1ccc(NC(=O)[C@@H]2CC(=O)O[C@@H]2c2ccccc2)cc1C	·	·	·	0	·
CC(O)CNc1cc(N)c([N+](=O)[O-])cc1[N+](=O)[O-] (centres undefined)	0	43*	-5	5	6
COC(=O)c1c(-c2ccc(OC)cc2)oc2ccccc12	-4	18	134*	-29	25
Cc1nc2ccc(S(=O)(=O)Nc3cccc(-c4nc5cccnc5s4)c3)cc2s1	-2	15	19	2	-4
COc1cccc(OCCn2c(C)c(/C=N/n3cnnc3)c3ccccc32)c1	8	34*	0	10	-3
CCCCCN1CCCCC(NC(=O)c2ccccc2OC)C1=O (centres undefined)	·	·	·	-4	·

Bioassay records as filed in PubChem.
